Common to all, as to test: DAPPL (digital affinity profiling via proximity ligation, sequencing); 10 mM Tris-HCl pH 7.5, 50 mM NaCl, 1 mM DTT, 4% glycerol, room temperature, 30 min; GST-TFs on glutathione beads, 16-mer random dsDNA library, 0.1% formaldehyde crosslink after washing; high values mean tight binding
What all share (details): protein: recombinant; tags: N-terminal GST; dsDNA, one strand shown

One assay deals with T1, ERF (Homo sapiens, UniProt P50548 1-548).
T1 sequence: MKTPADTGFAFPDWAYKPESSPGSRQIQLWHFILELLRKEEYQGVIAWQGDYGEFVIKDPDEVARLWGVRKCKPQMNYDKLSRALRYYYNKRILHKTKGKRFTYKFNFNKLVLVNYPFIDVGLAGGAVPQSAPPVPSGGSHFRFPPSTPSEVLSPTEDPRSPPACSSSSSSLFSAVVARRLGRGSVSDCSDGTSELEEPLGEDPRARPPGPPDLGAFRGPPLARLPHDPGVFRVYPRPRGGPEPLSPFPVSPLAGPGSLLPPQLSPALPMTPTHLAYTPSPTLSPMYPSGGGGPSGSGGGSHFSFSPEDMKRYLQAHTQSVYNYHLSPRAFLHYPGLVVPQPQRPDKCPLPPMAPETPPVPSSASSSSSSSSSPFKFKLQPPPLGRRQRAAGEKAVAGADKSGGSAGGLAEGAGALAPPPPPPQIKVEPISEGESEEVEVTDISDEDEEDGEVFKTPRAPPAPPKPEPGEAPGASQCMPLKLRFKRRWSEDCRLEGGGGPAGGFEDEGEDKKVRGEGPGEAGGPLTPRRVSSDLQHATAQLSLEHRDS
The gist of the method:
(§1)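 Binding signal is given per hexamer as its read frequency for a factor divided by its frequency in the tag-only sample. GST-fused human transcription factors were expressed in yeast, captured on glutathione beads, barcoded with DNA and pooled with that sample, then incubated with 200 nmole of a 16-mer random double-stranded DNA library in Tris/NaCl/DTT/glycerol buffer for 30 min at room temperature. The pools were then washed, crosslinked, proximity-ligated, amplified by PCR and sequenced on an Illumina NextSeq500.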

Another assay deals with T2, ETV3L (Homo sapiens, UniProt Q6ZN32 1-361).
T2 sequence: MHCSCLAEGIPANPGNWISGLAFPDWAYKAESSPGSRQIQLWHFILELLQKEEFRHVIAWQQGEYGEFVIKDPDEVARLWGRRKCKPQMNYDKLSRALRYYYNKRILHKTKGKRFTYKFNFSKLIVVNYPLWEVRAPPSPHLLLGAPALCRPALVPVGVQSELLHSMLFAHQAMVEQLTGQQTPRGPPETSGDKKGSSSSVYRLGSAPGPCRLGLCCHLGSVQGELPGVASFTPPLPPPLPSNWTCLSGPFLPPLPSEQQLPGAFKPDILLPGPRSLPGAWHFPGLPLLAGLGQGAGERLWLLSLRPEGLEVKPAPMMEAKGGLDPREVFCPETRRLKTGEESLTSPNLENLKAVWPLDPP
The gist of the method: as §1

In another assay the target is T3, ETS2 (Homo sapiens, UniProt P15036 1-469).
T3 sequence: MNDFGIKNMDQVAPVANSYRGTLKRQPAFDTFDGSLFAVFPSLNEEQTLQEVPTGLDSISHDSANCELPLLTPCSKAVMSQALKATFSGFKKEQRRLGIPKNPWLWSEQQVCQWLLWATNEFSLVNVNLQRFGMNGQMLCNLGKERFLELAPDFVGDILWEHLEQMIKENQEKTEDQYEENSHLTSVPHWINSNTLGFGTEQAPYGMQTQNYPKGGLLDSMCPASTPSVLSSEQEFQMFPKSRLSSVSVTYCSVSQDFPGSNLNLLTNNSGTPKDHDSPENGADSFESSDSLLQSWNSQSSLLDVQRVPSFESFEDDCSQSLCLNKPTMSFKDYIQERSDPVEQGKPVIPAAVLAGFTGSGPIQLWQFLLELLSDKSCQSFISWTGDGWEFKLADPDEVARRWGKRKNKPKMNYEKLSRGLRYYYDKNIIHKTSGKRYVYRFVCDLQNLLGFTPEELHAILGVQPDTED
The procedure, abridged: as §1

A further assay concerns the target T4, SPDEF (Homo sapiens, UniProt O95238 1-335).
T4 sequence: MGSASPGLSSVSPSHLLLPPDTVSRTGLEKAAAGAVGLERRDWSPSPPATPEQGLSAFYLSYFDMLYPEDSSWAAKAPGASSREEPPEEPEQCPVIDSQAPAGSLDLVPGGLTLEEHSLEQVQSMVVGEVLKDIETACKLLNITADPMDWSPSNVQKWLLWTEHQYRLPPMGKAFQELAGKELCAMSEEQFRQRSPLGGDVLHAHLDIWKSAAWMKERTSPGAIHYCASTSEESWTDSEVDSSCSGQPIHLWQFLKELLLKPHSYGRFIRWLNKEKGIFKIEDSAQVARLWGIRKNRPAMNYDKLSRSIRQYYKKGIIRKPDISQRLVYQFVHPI
The gist of the method: as §1

The target in the next assay is T5, ETV7 (Homo sapiens, UniProt Q9Y603 1-341).
T5 sequence: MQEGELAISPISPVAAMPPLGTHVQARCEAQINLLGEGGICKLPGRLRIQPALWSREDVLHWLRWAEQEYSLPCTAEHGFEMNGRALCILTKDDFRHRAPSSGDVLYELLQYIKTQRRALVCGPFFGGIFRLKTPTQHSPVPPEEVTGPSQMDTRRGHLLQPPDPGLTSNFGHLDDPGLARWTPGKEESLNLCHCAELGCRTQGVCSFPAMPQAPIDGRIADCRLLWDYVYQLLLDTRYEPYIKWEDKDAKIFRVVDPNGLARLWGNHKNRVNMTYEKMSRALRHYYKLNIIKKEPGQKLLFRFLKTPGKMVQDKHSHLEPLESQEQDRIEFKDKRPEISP
The procedure, abridged: as §1

A further assay deals with T6, ELF5 (Homo sapiens, UniProt Q9UKW6-2 1-255).
T6 sequence: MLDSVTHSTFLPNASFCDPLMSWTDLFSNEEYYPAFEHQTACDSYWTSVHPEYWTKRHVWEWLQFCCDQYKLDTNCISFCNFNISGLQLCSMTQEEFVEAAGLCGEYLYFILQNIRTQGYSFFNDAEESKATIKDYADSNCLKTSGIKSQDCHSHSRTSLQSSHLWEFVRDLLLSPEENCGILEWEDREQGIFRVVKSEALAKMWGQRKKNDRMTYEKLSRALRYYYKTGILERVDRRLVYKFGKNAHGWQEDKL
The procedure, abridged: as §1

In a further assay the target is T7, ETV3 (Homo sapiens, UniProt P41162-2 1-143).
T7 sequence: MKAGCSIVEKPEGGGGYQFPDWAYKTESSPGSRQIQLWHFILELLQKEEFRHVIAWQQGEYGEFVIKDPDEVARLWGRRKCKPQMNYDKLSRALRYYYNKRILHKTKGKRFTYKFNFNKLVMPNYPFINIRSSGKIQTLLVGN
The procedure, abridged:
as §1

The target in another assay is ETV6 (Homo sapiens, UniProt P41212 1-452). The gist of the method:
as §1

Chain of ETV6 (P41212 whole entry): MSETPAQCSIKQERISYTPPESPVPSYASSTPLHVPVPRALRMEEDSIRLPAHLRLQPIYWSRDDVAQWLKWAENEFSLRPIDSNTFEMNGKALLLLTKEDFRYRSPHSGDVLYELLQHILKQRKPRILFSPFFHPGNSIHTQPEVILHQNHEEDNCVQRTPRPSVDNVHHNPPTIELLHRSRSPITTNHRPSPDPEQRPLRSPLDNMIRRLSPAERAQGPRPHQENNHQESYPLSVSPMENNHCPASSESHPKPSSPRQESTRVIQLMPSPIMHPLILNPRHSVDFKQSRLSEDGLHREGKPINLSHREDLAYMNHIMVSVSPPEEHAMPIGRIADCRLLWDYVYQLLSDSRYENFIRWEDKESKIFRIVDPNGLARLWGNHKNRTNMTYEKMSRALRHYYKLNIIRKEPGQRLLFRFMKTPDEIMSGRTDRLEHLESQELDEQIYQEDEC

TGGATG: the binding signal with ERF was 1.46 fold enrichment (6-mer frequency, TF over GST control); with ETV3L, 1.53 fold enrichment (6-mer frequency, TF over GST control); in the assay with ETS2 it was 1.4 fold enrichment (6-mer frequency, TF over GST control); with SPDEF, 1.53 fold enrichment (6-mer frequency, TF over GST control); in the assay with ETV7, 1.68 fold enrichment (6-mer frequency, TF over GST control); with ELF5 it was 1.45 fold enrichment (6-mer frequency, TF over GST control). In addition, the binding signal with ETV3 was 1.57 fold enrichment (6-mer frequency, TF over GST control); with ETV6 it was 1.44 fold enrichment (6-mer frequency, TF over GST control).

For the sequence ACGCCT, the binding signal with ERF is 1.15 fold enrichment (6-mer frequency, TF over GST control); with ETV3L, 1.31 fold enrichment (6-mer frequency, TF over GST control); with ETS2, 1.17 fold enrichment (6-mer frequency, TF over GST control); in the assay with SPDEF, 1.12 fold enrichment (6-mer frequency, TF over GST control); in the assay with ETV7 it was 1.01 fold enrichment (6-mer frequency, TF over GST control); with ELF5, 1.09 fold enrichment (6-mer frequency, TF over GST control). Further, the binding signal with ETV3 was 1.19 fold enrichment (6-mer frequency, TF over GST control); with ETV6 it was 1.3 fold enrichment (6-mer frequency, TF over GST control).

As to TATTAA, the binding signal with ERF is 1.22 fold enrichment (6-mer frequency, TF over GST control); with ETV3L, 1.18 fold enrichment (6-mer frequency, TF over GST control); in the assay with ETS2 it was 1.17 fold enrichment (6-mer frequency, TF over GST control); in the assay with SPDEF, 1.18 fold enrichment (6-mer frequency, TF over GST control); with ETV7, 1.15 fold enrichment (6-mer frequency, TF over GST control); with ELF5, 1.13 fold enrichment (6-mer frequency, TF over GST control). Further, the binding signal with ETV3 was 1.16 fold enrichment (6-mer frequency, TF over GST control); with ETV6, 1.12 fold enrichment (6-mer frequency, TF over GST control).

Regarding CATCTA, the binding signal with ERF was 1.19 fold enrichment (6-mer frequency, TF over GST control); with ETV3L, 1.16 fold enrichment (6-mer frequency, TF over GST control); with ETS2 it was 1.13 fold enrichment (6-mer frequency, TF over GST control); in the assay with SPDEF it was 1.07 fold enrichment (6-mer frequency, TF over GST control); with ETV7, 1.21 fold enrichment (6-mer frequency, TF over GST control); with ELF5, 1.17 fold enrichment (6-mer frequency, TF over GST control). In addition, the binding signal with ETV3 is 1.05 fold enrichment (6-mer frequency, TF over GST control); in the assay with ETV6, 1.15 fold enrichment (6-mer frequency, TF over GST control).

On to TGAACT, for which the binding signal in the assay with ERF was 1.31 fold enrichment (6-mer frequency, TF over GST control); with ETV3L it was 1.23 fold enrichment (6-mer frequency, TF over GST control); with ETS2 it was 1.23 fold enrichment (6-mer frequency, TF over GST control); with SPDEF, 1.16 fold enrichment (6-mer frequency, TF over GST control); in the assay with ETV7, 1.21 fold enrichment (6-mer frequency, TF over GST control); with ELF5, 1.23 fold enrichment (6-mer frequency, TF over GST control). Further, the binding signal in the assay with ETV3 is 1.24 fold enrichment (6-mer frequency, TF over GST control); in the assay with ETV6 it was 1.22 fold enrichment (6-mer frequency, TF over GST control).

CTTTGG: the binding signal with ERF is 1.19 fold enrichment (6-mer frequency, TF over GST control); with ETV3L, 1.18 fold enrichment (6-mer frequency, TF over GST control); with ETS2 it was 1.13 fold enrichment (6-mer frequency, TF over GST control); in the assay with SPDEF, 1.09 fold enrichment (6-mer frequency, TF over GST control); in the assay with ETV7 it was 1.26 fold enrichment (6-mer frequency, TF over GST control); with ELF5, 1.09 fold enrichment (6-mer frequency, TF over GST control). The binding signal was 1.22 fold enrichment (6-mer frequency, TF over GST control) with ETV3 and 1.14 fold enrichment (6-mer frequency, TF over GST control) with ETV6.

On to ATACAG, for which the binding signal in the assay with ERF is 1.16 fold enrichment (6-mer frequency, TF over GST control); with ETV3L, 1.1 fold enrichment (6-mer frequency, TF over GST control); with ETS2 it was 1.17 fold enrichment (6-mer frequency, TF over GST control); with SPDEF it was 1.21 fold enrichment (6-mer frequency, TF over GST control); with ETV7, 1.18 fold enrichment (6-mer frequency, TF over GST control); with ELF5, 1.17 fold enrichment (6-mer frequency, TF over GST control). In addition, the binding signal with ETV3 was 1.18 fold enrichment (6-mer frequency, TF over GST control); with ETV6 it was 1.12 fold enrichment (6-mer frequency, TF over GST control).
